In the library only some 6.7% were active in any assay of this set; here they are far more common.
FBA Mtb inh: inhibits M. tuberculosis FBA enzyme | purified M. tuberculosis FBA, fluorescence read-out | inhibition, % at 1 µM | hit rate 2.3% among 360,000 | AID 588726; in the data active = inhibition above about 27%
Target sequence (P9WQA3 whole entry, looked up): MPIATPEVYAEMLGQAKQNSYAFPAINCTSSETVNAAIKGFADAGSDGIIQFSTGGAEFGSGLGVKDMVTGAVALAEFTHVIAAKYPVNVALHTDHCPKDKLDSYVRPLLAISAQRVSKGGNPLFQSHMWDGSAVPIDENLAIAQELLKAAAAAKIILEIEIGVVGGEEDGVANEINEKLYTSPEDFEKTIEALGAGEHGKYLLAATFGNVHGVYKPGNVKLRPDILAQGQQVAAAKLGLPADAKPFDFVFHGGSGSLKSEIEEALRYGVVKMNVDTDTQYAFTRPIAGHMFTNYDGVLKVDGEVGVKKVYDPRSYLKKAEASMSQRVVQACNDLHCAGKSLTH
GDH-TPI inh: inhibits GDH-TPI coupling enzymes, artifact for Mtb FBA screen | GDH-TPI coupled enzyme counterscreen, NADH absorbance | inhibition, % at 4.8 µM | hit rate 1.2% among 360,000 | AID 588335; in the data active = inhibition above about 30%
Bead autofluor: flagged as autofluorescent in microsphere protease counterscreen. compound autofluorescence counterscreen, microsphere flow cytometry; active compounds read high. fluorescence intensity (no concentration beside the values). hit rate 3.1% among 360,000. AID 624483; in the data active = fluorescence intensity above about 16000; inconclusive = no clear call, values can overlap the other calls
Anthrax LF inh2: anthrax lethal factor protease inhibition | hit rate 0.12% among 360,000 | inhibition, % at 10 µM | multiplex microsphere protease cleavage assay, LF
BoNT-F LC inh: inhibitors of Botulinum neurotoxin F light chain protease; Multiplex microsphere protease cleavage assay, flow cytometry; AID 588497; hit rate 0.22% among 360,000; inhibition, % at 10 µM; in the data active = inhibition above about 35%, passing the limit was not always enough; inconclusive = no clear call, values can overlap the other calls
BoNT-A LC inh2: BoNT A light chain protease inhibition. inhibition, % at 10 µM. multiplex microsphere protease substrate cleavage, flow cytometry. hit rate 0.17% among 360,000
Numbers stand for hits. Cut-off read from the data, not from the text of the source, unless noted: active = inhibition above about 30%; inconclusive = no clear call, values can overlap the other calls; inactive = below that.

What do the screens show for `CSC[C@H](NC(=O)COc1cc2c(c3oc(=O)c(C)c(C)c13)CCC(C)(C)O2)C(=O)O`?
FBA Mtb inh: active; GDH-TPI inh: inactive; Bead autofluor: inactive; Anthrax LF inh2: inactive; BoNT-F LC inh: inactive; BoNT-A LC inh2: inactive

Results for C=CCN1C(=O)CSc2ccc(C(=O)NCc3cccs3)cc21 ?
FBA Mtb inh: inactive; GDH-TPI inh: inactive; Bead autofluor: inactive; Anthrax LF inh2: inactive; BoNT-F LC inh: inactive; BoNT-A LC inh2: inactive

Results for CCN1C(=O)CSc2ccc(C(=O)NC3CCCCC3)cc21 ?
FBA Mtb inh: inactive; GDH-TPI inh: inactive; Bead autofluor: 20222; Anthrax LF inh2: inactive; BoNT-F LC inh: inactive; BoNT-A LC inh2: inactive

Results for Cc1cc2oc(=O)cc(CN3CCN(C/C=C/c4ccccc4)CC3)c2cc1O ?
FBA Mtb inh: inactive; GDH-TPI inh: 35.1; Bead autofluor: 23462; Anthrax LF inh2: inactive; BoNT-F LC inh: inactive; BoNT-A LC inh2: inactive

How did CCOC(=O)N1CCC(NC(=O)c2cccs2)CC1 do in these assays?
FBA Mtb inh: inactive; GDH-TPI inh: inactive; Bead autofluor: inactive; Anthrax LF inh2: inactive; BoNT-F LC inh: inactive; BoNT-A LC inh2: inactive

Results for N[C@@H](Cc1c[nH]c2ccccc12)c1nnc(SCc2ccccc2)o1 ?
FBA Mtb inh: inactive; GDH-TPI inh: inactive; Bead autofluor: inactive; Anthrax LF inh2: inactive; BoNT-F LC inh: inactive; BoNT-A LC inh2: inactive

How did O=C(O/N=C1\CCCCC1c1ccc([N+](=O)[O-])cc1[N+](=O)[O-])c1c(F)cccc1F (stereo not drawn) do in these assays?
FBA Mtb inh: inactive; GDH-TPI inh: inactive; Bead autofluor: inactive; Anthrax LF inh2: inactive; BoNT-F LC inh: inactive; BoNT-A LC inh2: inactive

Results for Cc1ccc(-c2c(C(=O)N/N=C/c3ccc4c(c3)OCO4)nnn2-c2nonc2N)cc1 ?
FBA Mtb inh: inactive; GDH-TPI inh: 42.6; Bead autofluor: inactive; Anthrax LF inh2: inactive; BoNT-F LC inh: inactive; BoNT-A LC inh2: inactive

How did O=c1[nH]c(=S)c2ncn(-c3ccccc3)c2[nH]1 do in these assays?
FBA Mtb inh: inactive; GDH-TPI inh: 31.2; Bead autofluor: inactive; Anthrax LF inh2: inactive; BoNT-F LC inh: inconclusive; BoNT-A LC inh2: inactive

What do the screens show for `COc1cc(NC(=O)CSc2nc3ccccc3c(=O)n2C)ccc1NC(=O)c1ccco1`?
FBA Mtb inh: inactive; GDH-TPI inh: inactive; Bead autofluor: 17911; Anthrax LF inh2: inactive; BoNT-F LC inh: inactive; BoNT-A LC inh2: inactive

What do the screens show for `Cc1ccc(S(=O)c2ccc(C)cc2)cc1`?
FBA Mtb inh: inactive; GDH-TPI inh: inactive; Bead autofluor: 20056; Anthrax LF inh2: inactive; BoNT-F LC inh: inactive; BoNT-A LC inh2: inconclusive

How did Nc1nc(-c2ccc(Cl)cc2)cc(C(F)(F)F)n1 do in these assays?
FBA Mtb inh: inactive; GDH-TPI inh: inactive; Bead autofluor: inactive; Anthrax LF inh2: inactive; BoNT-F LC inh: inactive; BoNT-A LC inh2: inactive

What do the screens show for `COc1ccc(OC)c(/C=N/NC(=O)c2ccc(=O)[nH]n2)c1`?
FBA Mtb inh: inactive; GDH-TPI inh: inactive; Bead autofluor: inactive; Anthrax LF inh2: inactive; BoNT-F LC inh: inactive; BoNT-A LC inh2: inactive

Results for Cn1ccsc1=NC(=O)c1ccccc1F ?
FBA Mtb inh: inactive; GDH-TPI inh: inactive; Bead autofluor: inactive; Anthrax LF inh2: inactive; BoNT-F LC inh: inactive; BoNT-A LC inh2: inactive

Results for O=C(c1ccc2c(c1)N(Cc1ccccc1)C(=O)c1ccccc1S2)N1CCCC1 ?
FBA Mtb inh: inactive; GDH-TPI inh: inactive; Bead autofluor: 21624; Anthrax LF inh2: inactive; BoNT-F LC inh: inactive; BoNT-A LC inh2: inconclusive

How did O=C(COC(=O)c1ccc(O)cc1)Nc1ccc2c(c1)OCCO2 do in these assays?
FBA Mtb inh: inactive; GDH-TPI inh: inactive; Bead autofluor: inactive; Anthrax LF inh2: inactive; BoNT-F LC inh: inactive; BoNT-A LC inh2: inactive

Results for COC(=O)C1=C(C)N(C(C)C)C(=O)C1(NC(=O)C1CCCCC1)C(F)(F)F (stereo not drawn) ?
FBA Mtb inh: inactive; GDH-TPI inh: inactive; Bead autofluor: 19805; Anthrax LF inh2: inactive; BoNT-F LC inh: inactive; BoNT-A LC inh2: inconclusive

What do the screens show for `Cc1nnc(SCC(=O)Nc2ccccc2C(=O)NC2CC2)s1`?
FBA Mtb inh: inactive; GDH-TPI inh: inactive; Bead autofluor: inactive; Anthrax LF inh2: inactive; BoNT-F LC inh: inactive; BoNT-A LC inh2: inactive

How did Cc1ccc(Nc2nc(-c3ccc(S(=O)(=O)N4CCCC4)cc3)cs2)cc1C do in these assays?
FBA Mtb inh: inactive; GDH-TPI inh: inactive; Bead autofluor: 25361; Anthrax LF inh2: inactive; BoNT-F LC inh: inactive; BoNT-A LC inh2: inactive

What do the screens show for `CN1C(=O)NC(=O)C2(Cc3ccccc3N3CCOCC32)C1=O` (stereo not drawn)?
FBA Mtb inh: inactive; GDH-TPI inh: inactive; Bead autofluor: 17659; Anthrax LF inh2: inactive; BoNT-F LC inh: inactive; BoNT-A LC inh2: inconclusive

What do the screens show for `COc1ccc(C(CNC(=O)c2cccc(NS(=O)(=O)c3ccccc3)c2)N2CCCC2)cc1` (stereo not drawn)?
FBA Mtb inh: inactive; GDH-TPI inh: inactive; Bead autofluor: inactive; Anthrax LF inh2: inactive; BoNT-F LC inh: inactive; BoNT-A LC inh2: inactive

How did CC1CCN(S(=O)(=O)c2ccc(NC(=O)Cc3cccs3)cc2)CC1 do in these assays?
FBA Mtb inh: inactive; GDH-TPI inh: inactive; Bead autofluor: 20322; Anthrax LF inh2: inactive; BoNT-F LC inh: inactive; BoNT-A LC inh2: inactive

What do the screens show for `COc1cc(/C=N/NC(=O)c2ccc(NC(=O)C3CCCCC3)cc2)ccc1O`?
FBA Mtb inh: inactive; GDH-TPI inh: 35; Bead autofluor: inactive; Anthrax LF inh2: inactive; BoNT-F LC inh: inactive; BoNT-A LC inh2: inactive

How did Cc1ccc(-n2c(SCc3ccc([N+](=O)[O-])cc3)nc3ccccc3c2=O)cc1 do in these assays?
FBA Mtb inh: inactive; GDH-TPI inh: inactive; Bead autofluor: 20811; Anthrax LF inh2: inactive; BoNT-F LC inh: inactive; BoNT-A LC inh2: inactive

Results for Nc1ccc(-c2nc3ccccc3o2)cc1 ?
FBA Mtb inh: 150.1; GDH-TPI inh: inactive; Bead autofluor: inactive; Anthrax LF inh2: inactive; BoNT-F LC inh: inactive; BoNT-A LC inh2: inactive

What do the screens show for `Cc1ccc2ncc([N+](=O)[O-])n2c1`?
FBA Mtb inh: inactive; GDH-TPI inh: inactive; Bead autofluor: 21684; Anthrax LF inh2: inactive; BoNT-F LC inh: inactive; BoNT-A LC inh2: inactive

What do the screens show for `CN1/C(=C/C(=S)NC(=O)C2(C)CC2(Cl)Cl)C(C)(C)c2ccccc21` (stereo not drawn)?
FBA Mtb inh: inactive; GDH-TPI inh: inactive; Bead autofluor: inactive; Anthrax LF inh2: inactive; BoNT-F LC inh: inactive; BoNT-A LC inh2: inactive

Results for Cn1c(=NN=Cc2ccccc2OCCO)sc2ccccc21 ?
FBA Mtb inh: inactive; GDH-TPI inh: 31.9; Bead autofluor: inactive; Anthrax LF inh2: inactive; BoNT-F LC inh: inactive; BoNT-A LC inh2: inactive

How did O=C1c2ccccc2C(Nc2ccc(Cl)cc2)N1CCN1CCOCC1 (stereo not drawn) do in these assays?
FBA Mtb inh: inactive; GDH-TPI inh: inactive; Bead autofluor: inactive; Anthrax LF inh2: inactive; BoNT-F LC inh: inactive; BoNT-A LC inh2: inactive

Results for CC(=O)c1ccc(NC(=O)Nc2cccc(Cl)c2)cc1 ?
FBA Mtb inh: inactive; GDH-TPI inh: inactive; Bead autofluor: inactive; Anthrax LF inh2: inactive; BoNT-F LC inh: inactive; BoNT-A LC inh2: inactive

What do the screens show for `CC(NC(=O)C(NS(=O)(=O)c1cccc2nsnc12)C(C)C)c1ccccc1` (stereo not drawn)?
FBA Mtb inh: inactive; GDH-TPI inh: inactive; Bead autofluor: inactive; Anthrax LF inh2: inactive; BoNT-F LC inh: inactive; BoNT-A LC inh2: inactive

How did O=C(CCc1ccccc1)NNC(=O)COc1ccccc1 do in these assays?
FBA Mtb inh: inactive; GDH-TPI inh: inactive; Bead autofluor: 24872; Anthrax LF inh2: inactive; BoNT-F LC inh: inactive; BoNT-A LC inh2: inconclusive
